Measurements published in PubChem BioAssay (Tox21).
Records with an inconclusive call do not appear. The source made the active and inactive calls. Calls follow the shape of the full dose curve.

Test: qHTS assay to identify small molecule agonists or antagonists of the thyroid stimulating hormone receptor (TSHR) signaling pathway - wild type cell line counter screen (AID 1259384)
Details: HEK293 wild type, cAMP HTRF counter-screen; series mostly up to 92.4 µM
Description: U.S. Tox21 Program National Center for Advancing Translational Sciences [NCATS] NIH Chemical Genomics Center [NCGC] U.S. Environmental Protection Agency [EPA] National Institutes of Environmental Health Sciences [NIEHS] National Toxicology Program [NTP] U.S. Food and Drug Administration [FDA] Tox21 Assay Overview: TSHR is the receptor for thyrotropin (thyroid stimulating hormone or TSH), a member of the glycoprotein hormone family. TSH is released by the anterior pituitary gland and is the main regulator of thyroid gland growth and development. Upon binding circulating thyrotropin, a G-protein signal cascade activates adenylyl cyclase and […] cAMP concentration is increased. cAMP is a key second messenger involved extensively in cellular signal transduction pathways associated with the majority of G-protein coupled receptors (GPCRs). The activation of these GPCRs by neurotransmitters, lipids, nucleotides, peptides and hormones results in the activation or the inhibition of plasma membrane-bound adenylate cyclase through heterotrimeric G-proteins. A cell-based TSHR-Hek293 assay can be used to identify TSHR agonists. To eliminate the false positive compounds identified from screening a cell-based TSHR-Hek293 cell line, cAMP assay in a wild type Hek293 cells was used as a counter screening.
Tox21 Assay Protocol Summary: Hek293 cells (wild type) were dispensed at 800 cells/4 uL/well in 1536-well white plates using a Multidrop dispenser. After the assay plates were incubated at a 37 C/5% CO2 incubator for 18 hrs, 23 nL of compounds dissolved in DMSO, positive controls or DMSO only was transferred to the assay plate by a pin tool, followed by 1 ul medium containing Ro20-1724. After 30 min of incubation at room temperature, 2.5 ul/well of cAMP-d2 and 2.5 ul/well of anti-cAMP-cryptate were added respectively into the assay plates using a Flying Reagent Dispenser. The plates were incubated at room temperature for 1 hr. The fluorescence intensity in the plates was measured using an Envision plate reader. Each test compound was measured at 15 concentrations and in triplicates.

SMILES	outcome
Cl/C=C\C[N+]12CN3CN(CN(C3)C1)C2	inactive
C=CC(=O)OC(C)(C)C	inactive
O=C1C(Cl)C(CCl)CN1c1cccc(C(F)(F)F)c1 (stereo not given)	inactive
O=NN1CCCCCC1	inactive
CCCCN(N=O)C(=N)N[N+](=O)[O-]	inactive
CCOP(=O)(OCC)SCCSCC	inactive
CC(=O)[C@H]1CC[C@H]2[C@@H]3CC[C@H]4C[C@](C)(O)CC[C@]4(C)[C@H]3CC[C@]12C	inactive
ClCc1cccc(Cl)c1	inactive
CN1C[C@H](CNC(=O)OCc2ccccc2)C[C@@H]2c3cccc4c3c(cn4C)C[C@H]21	inactive
CCCCCCCCOC(=O)c1ccc(C(=O)OCCCCCCCC)c(C(=O)OCCCCCCCC)c1	inactive
CCOP(=S)(OCC)Oc1cc(Cl)c(Br)cc1Cl	inactive
CCOP(=S)(OCC)Oc1nc(Cl)c(Cl)cc1Cl	inactive
CN1C(=O)NC(=O)C(C)(C2=CCCCC2)C1=O (stereo not given)	inactive
ClP(Cl)(Cl)(Cl)Cl	inactive
O=Cc1ccc2c(c1)OCO2	inactive
c1ccc(CN2CCNCC2)cc1	inactive
CC(C)O.CC(C)O.OCCN(CCO)CCO.OCCN(CCO)CCO.[Ti]	inactive
C/C(=C\c1ccccc1)[N+](=O)[O-]	inactive
CO/C=C(/C(=O)OC)c1ccccc1COc1cccc(C(F)(F)F)n1	inactive
CNP(=O)(OC)Oc1ccc(C(C)(C)C)cc1Cl (stereo not given)	inactive

SMILES	outcome
CC(Cl)Cl	inactive
CCCCC(O)(Cn1cncn1)c1ccc(Cl)cc1Cl (stereo not given)	inactive
CCCCC(CC)COP(=O)(Oc1ccccc1)Oc1ccccc1 (stereo not given)	inactive
Nc1nc(=S)[nH][nH]1	inactive
CC1(C)CCC(Cc2ccc(Cl)cc2)C1(O)Cn1cncn1 (stereo not given)	inactive
NNC(=O)c1cccnc1	inactive
C=CCCl	inactive
CCOC(=O)COc1cc(-c2nn(C)c(OC(F)F)c2Cl)c(F)cc1Cl	inactive
C=CC(=O)OCC(C)O (stereo not given)	inactive
CC(=O)NC1CCSC1=O (stereo not given)	inactive
CCN(C)N=O	inactive
CC/C(=N\OC/C=C/Cl)C1=C(O)CC(C2CCOCC2)CC1=O (stereo not given)	inactive
CCCC(Cn1cncn1)c1ccc(Cl)cc1Cl (stereo not given)	inactive
N#CCC#N	inactive
O=S(=O)(O)C(F)(F)C(F)(F)C(F)(F)C(F)(F)F	inactive
CCc1ccc(C(=O)NN(C(=O)c2cc(C)cc(C)c2)C(C)(C)C)cc1	inactive
CCOP(=S)(OCC)SCSCC	inactive
CN1[C@@H]2CC[C@H]1CC(OC(=O)c1cc(Cl)cc(Cl)c1)C2 (stereo not given in full)	inactive
CCOP(=O)(OCC)Oc1ccc([N+](=O)[O-])cc1	inactive
CCCCCCC#N	inactive
